tim23-1 inh: tim23-1 yeast growth inhibition; S. cerevisiae tim23-1 growth, BacTiter-Glo luminescence, 24 h; inhibition, % at 20 µM; actives 1.3% (n = 330,000);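 active = growth inhibition of the mutant yeast at or above 50%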;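 also: temperature-sensitive mutant grown at 25 °C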
tim10-1 inh: inhibits growth of tim10-1 mutant yeast; actives 2.2% (n = 330,000); S. cerevisiae tim10-1 ts strain growth, BacTiter-Glo, 24 h; inhibition, % at 20 µM;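 active = inhibition of at least 40%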;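 also: mutant grown at 25 °C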
TIM10 inh: TIM10 yeast growth inhibition | S. cerevisiae TIM10 strain growth, BacTiter-Glo luminescence, 24 h | inhibition, % at 10 µM | actives 1.4% (n = 330,000);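 active = inhibition of 40% or more at the single tested concentration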;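 also: wild-type TIM10 isogenic control strain grown at permissive 25 °C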
NLRP3 yeast inh: inhibitors of NALP3 inflammasome in yeast. actives 0.39% (n = 330,000). Yeast reconstituted NLRP3/ASC/caspase-1, beta-gal luminescence, 24 h. inhibition, % at 10 µM;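 active = inhibition of 50% or more; inactive = inhibition below 50%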
SKKanGAS inh: SKKanGAS growth inhibition | S. pyogenes SKKanGAS, kanamycin growth, BacTiter-Glo, 6 h | inhibition, % at 7.5 µM | actives 1.3% (n = 300,000) | AID 1662;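 active = mean replicate score, as percent of positive control median, at least 50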;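 also: strain carries kanamycin resistance gene driven by streptokinase promoter and grows in 40 µg/ml kanamycin; loss of luminescence reflects streptokinase promoter inhibition or plain growth inhibition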
PfHsp90 set2: inhibits growth of yeast expressing Plasmodium falciparum Hsp90; inhibition, % at 9.4 µM; actives 0.32% (n = 310,000); S. cerevisiae expressing PfHsp90, BacTiter-Glo ATP, 48 h; yeast lacking PDR1 and PDR3 efflux regulators;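 active = every replicate shows inhibition above about 80%, whatever the replicate mean, limit read from the data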
tim10-1 confirm: tim10-1 yeast growth inhibition, confirmed; shares compounds with tim10-1 inh; S. cerevisiae tim10-1 ts strain growth, BacTiter-Glo, 24 h; inhibition, % at 20 µM; actives 56% (n = 7,400); AID 463213;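 active = inhibition of yeast growth at or above a set limit in either of two repeat tests at 20 µM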;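 also: tim10-1 mutant grown at permissive 25 °C to find synthetic lethal compounds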
tim10 confirm: TIM10 yeast growth inhibition, confirmed; S. cerevisiae tim10 strain growth, BacTiter-Glo luminescence, 24 h; AID 463215; inhibition, % at 10 µM; shares compounds with TIM10 inh; actives 63% (n = 4,600);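 active = inhibition of yeast growth at or above a set limit in either of two replicates at 10 µM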; also: this counterscreen used the strain with wild-type TIM10
tim23-1 confirm: tim23-1 yeast growth inhibition, confirmed; S. cerevisiae tim23-1 growth, BacTiter-Glo luminescence, 24 h; inhibition, % at 20 µM; actives 83% (n = 4,400); shares compounds with tim23-1 inh;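 active = inhibition above about 39% in either of two replicate wells at 20 µM, limit read from the data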;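 also: temperature-sensitive tim23-1 mutant grown at 25 °C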
Hits are given with their value. Only some compounds are listed: those with a hit (about 4.6% of all), similar ones and a draw of the others.

How did CN(C)/N=C/c1c(O)ccc2ccccc12 do in these assays?
tim23-1 inh: inactive; tim10-1 inh: inactive; TIM10 inh: inactive; NLRP3 yeast inh: inactive; SKKanGAS inh: inactive; PfHsp90 set2: inactive

How did COc1ccccc1C(=O)Nc1c(C)cc(Br)cc1C do in these assays?
tim23-1 inh: inactive; tim10-1 inh: inactive; TIM10 inh: inactive; NLRP3 yeast inh: inactive; SKKanGAS inh: inactive; PfHsp90 set2: inactive

What do the screens show for `CCOc1ccc(N2C(=O)CC(NNc3nc4ccccc4s3)C2=O)cc1` (stereo not given)?
tim23-1 inh: inactive; tim10-1 inh: inactive; TIM10 inh: inactive; NLRP3 yeast inh: inactive; SKKanGAS inh: inactive; PfHsp90 set2: inactive

How did CC(OC(=O)Cc1n[nH]c(=O)c2ccccc12)C(=O)Nc1ccc(F)cc1 (stereo not given) do in these assays?
tim23-1 inh: inactive; tim10-1 inh: inactive; TIM10 inh: inactive; NLRP3 yeast inh: inactive; SKKanGAS inh: inactive; PfHsp90 set2: inactive

How did O=C(Nc1ccccc1C(=O)N/N=C/c1ccco1)c1ccc(Cl)cc1 do in these assays?
tim23-1 inh: inactive; tim10-1 inh: inactive; TIM10 inh: inactive; NLRP3 yeast inh: inactive; SKKanGAS inh: inactive; PfHsp90 set2: inactive

How did COc1ccc(-c2n[nH]c(C)c2-c2cnn(-c3ccccc3)c2)c(O)c1 do in these assays?
tim23-1 inh: 60; tim10-1 inh: 51; TIM10 inh: 50; NLRP3 yeast inh: inactive; SKKanGAS inh: inactive; PfHsp90 set2: inactive; tim10-1 confirm: 42; tim10 confirm: 44; tim23-1 confirm: 50

What do the screens show for `CC1=NOC(=O)/C1=C/c1ccc(-c2ccc(Cl)cc2)o1`?
tim23-1 inh: 65; tim10-1 inh: 44; TIM10 inh: 65; NLRP3 yeast inh: inactive; PfHsp90 set2: 105; tim10-1 confirm: inactive; tim10 confirm: 69; tim23-1 confirm: inactive

Results for CC(=NNC(=S)N1CCCCC1)c1cccc(C)n1 ?
PfHsp90 set2: inactive

What do the screens show for `C=CCSc1nc2ccccc2n1C(=O)/C=C/c1ccc(OC)c(OC)c1`?
SKKanGAS inh: inactive; PfHsp90 set2: inactive

Results for Cc1ccc(C2=NOC(=O)/C2=C\c2ccc(C)o2)cc1 ?
tim23-1 inh: 79; tim10-1 inh: 59; TIM10 inh: 45; NLRP3 yeast inh: inactive; SKKanGAS inh: inactive; PfHsp90 set2: inactive; tim10-1 confirm: 39; tim10 confirm: 39; tim23-1 confirm: 80

How did O=c1oc2c(-c3cccc(F)c3)cc(O)cc2s1 do in these assays?
tim23-1 inh: 57; tim10-1 inh: 52; TIM10 inh: inactive; NLRP3 yeast inh: inactive; SKKanGAS inh: inactive; PfHsp90 set2: inactive; tim10-1 confirm: 48; tim23-1 confirm: 56

Results for CCN1C(=O)/C(=C\C(=O)c2cccs2)c2cc(Br)ccc21 ?
tim23-1 inh: 72.0; tim10-1 inh: 48.8; TIM10 inh: 74.0; NLRP3 yeast inh: inactive; SKKanGAS inh: inactive; PfHsp90 set2: 102.8; tim10-1 confirm: 34.5; tim10 confirm: 64.7; tim23-1 confirm: inactive

Results for Cc1cccc(OCCN2CSC(=S)N(C)C2)c1 ?
tim23-1 inh: 59.4; tim10-1 inh: 41.7; TIM10 inh: inactive; NLRP3 yeast inh: inactive; SKKanGAS inh: inactive; PfHsp90 set2: inactive; tim10-1 confirm: inactive; tim23-1 confirm: 75.8

How did COc1ccc(C(CNC(=O)CCNS(=O)(=O)c2ccccc2C(F)(F)F)N2CCOCC2)cc1 (stereo not given) do in these assays?
PfHsp90 set2: inactive

What do the screens show for `COC(=O)c1cc(N2C(=O)C3C(C2=O)C2(C)C=CC3(C)O2)ccc1Cl` (stereo not given)?
tim23-1 inh: inactive; tim10-1 inh: 53.3; TIM10 inh: 82.7; NLRP3 yeast inh: inactive; SKKanGAS inh: inactive; tim10-1 confirm: 75.5; tim10 confirm: 89.7

Results for Cc1c(CCC(=O)NCCCn2ccnc2)c(=O)oc2cc3oc4c(c3cc12)CCCC4 ?
tim23-1 inh: inactive; tim10-1 inh: inactive; TIM10 inh: inactive; NLRP3 yeast inh: inactive; SKKanGAS inh: inactive; PfHsp90 set2: inactive

Results for C=CCc1cccc(CNc2nc3ccccc3n2CCC)c1O ?
tim23-1 inh: inactive; tim10-1 inh: 42; TIM10 inh: 45; NLRP3 yeast inh: inactive; SKKanGAS inh: inactive; PfHsp90 set2: inactive; tim10-1 confirm: inactive; tim10 confirm: 36

How did CCOc1ccc2[nH]c3nc(SCC(=O)NC4CC4)nnc3c2c1 do in these assays?
tim23-1 inh: inactive; tim10-1 inh: inactive; TIM10 inh: inactive; NLRP3 yeast inh: inactive; SKKanGAS inh: inactive; PfHsp90 set2: inactive

What do the screens show for `COc1ccc(C(C[N+](=O)[O-])c2c(C)[nH]c3ccccc23)cc1OC` (stereo not given)?
tim23-1 inh: inactive; tim10-1 inh: inactive; TIM10 inh: inactive; NLRP3 yeast inh: inactive; SKKanGAS inh: inactive; PfHsp90 set2: inactive

How did O=c1[nH][nH]c(-c2ccccc2O)c1C(C[N+](=O)[O-])c1ccc(Br)cc1 (stereo not given) do in these assays?
tim23-1 inh: 62; tim10-1 inh: 52; TIM10 inh: 53; NLRP3 yeast inh: inactive; SKKanGAS inh: inactive; PfHsp90 set2: inactive; tim10-1 confirm: 44; tim10 confirm: inactive; tim23-1 confirm: 65

Results for CN(Cc1ccc(F)cc1)C(=O)c1cc(COc2ccc(-n3cncn3)cc2)on1 ?
tim23-1 inh: 59; tim10-1 inh: 53; TIM10 inh: 41; NLRP3 yeast inh: inactive; SKKanGAS inh: inactive; PfHsp90 set2: inactive; tim10-1 confirm: 37; tim10 confirm: 35; tim23-1 confirm: 43

How did CCOCCn1c(COc2ccc(C)cc2)nc2ccccc21 do in these assays?
tim23-1 inh: inactive; tim10-1 inh: inactive; TIM10 inh: inactive; NLRP3 yeast inh: inactive; SKKanGAS inh: inactive; PfHsp90 set2: inactive

How did S=c1[nH]nc(CSc2nc3ccccc3s2)n1C1CCCCC1 do in these assays?
tim23-1 inh: inactive; tim10-1 inh: 47.4; TIM10 inh: 49.4; NLRP3 yeast inh: inactive; SKKanGAS inh: inactive; PfHsp90 set2: inactive; tim10-1 confirm: 42.5; tim10 confirm: inactive

What do the screens show for `Cc1ccc(-n2c(O)c(C=Nc3ccc4c(c3)OCO4)c3ccccc3c2=O)cc1C`?
tim23-1 inh: inactive; tim10-1 inh: inactive; TIM10 inh: inactive; NLRP3 yeast inh: inactive; SKKanGAS inh: inactive; PfHsp90 set2: inactive

How did OCCOCCNc1ncnc2c1c(-c1ccccc1)cn2-c1ccccc1 do in these assays?
tim23-1 inh: 50; tim10-1 inh: 47; TIM10 inh: inactive; NLRP3 yeast inh: inactive; SKKanGAS inh: inactive; PfHsp90 set2: inactive; tim10-1 confirm: inactive; tim23-1 confirm: 46

What do the screens show for `CC(C)C(=O)NCc1cc(-c2ccccc2)no1`?
tim23-1 inh: inactive; tim10-1 inh: inactive; TIM10 inh: inactive; NLRP3 yeast inh: inactive; SKKanGAS inh: inactive; PfHsp90 set2: inactive
